# Source: PubChem BioAssay (NCATS)
# Records with an inconclusive call do not appear. The source made the active and inactive calls. Calls come from the whole dose curve; as a rule, active = well fitted activation curve with a large enough effect; inconclusive = small, poorly fitted or top-dose-only effect; inactive = no such curve, though single readings can be large or run the other way.
# Target: Cellular tumor antigen p53 (Homo sapiens) (UniProt P04637)
# Assay: Primary qHTS for small molecule compounds that upregulate eGFP-tagged delta133p53alpha (in N-terminal) cells. (AID 2060322); note: nearly all actives have a fitted effect of over 75% in size;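 for activation: cells pre-induced with doxycycline then dosed without doxycycline; series mostly up to about 56 µM; 0% = DMSO vehicle and 100% = reference activator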
# Settings: NCI-H358 eGFP-delta133p53alpha fluorescence, 24 h; activation: stronger effect = higher value
# In short: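 NCI-H358 cells pre-induced 24 h with 10 ng/ml doxycycline for eGFP-delta133p53alpha, plated dox-free and exposed 24 h at 37C to titrated compounds. Fixed, Hoechst-stained; gated GFP peak intensity by laser scanning cytometry, normalized to DMSO (0%) and 57.5 uM 5-azacytidine (100%).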
# Potency is the fitted concentration of half-maximal effect.
# Cellular tumor antigen p53 (Homo sapiens), sequence (P04637 whole entry, looked up): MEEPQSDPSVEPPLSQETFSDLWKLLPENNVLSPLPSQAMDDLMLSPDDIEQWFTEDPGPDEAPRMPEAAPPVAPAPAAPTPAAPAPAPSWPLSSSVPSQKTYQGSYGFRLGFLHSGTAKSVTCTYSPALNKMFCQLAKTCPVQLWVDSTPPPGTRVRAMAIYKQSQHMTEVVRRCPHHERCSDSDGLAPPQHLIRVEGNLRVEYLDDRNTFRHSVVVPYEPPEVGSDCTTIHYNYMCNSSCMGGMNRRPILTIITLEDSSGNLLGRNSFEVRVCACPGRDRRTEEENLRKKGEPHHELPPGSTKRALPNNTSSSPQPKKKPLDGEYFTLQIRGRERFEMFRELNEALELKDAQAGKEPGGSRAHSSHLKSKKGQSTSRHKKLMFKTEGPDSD
SMILES,activation,Potency
CCN(CC)CCc1nc(-c2ccccc2)no1,-25.1% (inactive),–
CCN(CC)CC(=O)Nc1c(C)cccc1C(=O)OC,-9.21% (inactive),–
Cn1cc(C2=C(c3cn(CCCN)c4ccccc34)C(=O)NC2=O)c2ccccc21,–,24.3 µM (active)
CC(=O)OCC(=O)[C@@]1(O)CC[C@H]2[C@@H]3CCC4=CC(=O)C=C[C@]4(C)[C@@]3(F)[C@@H](O)C[C@@]21C,-10.7% (inactive),–
Nc1ccc2c(c1)CN1C(=O)c3ccccc3C1=N2,–,0.0601 µM (active)
O=C1CC2(CCCC2)CC(=O)N1,-7.34% (inactive),–
CC(C)=CCC/C(C)=C/CC/C(C)=C/C(=O)OCC(=O)[C@@]1(O)CC[C@H]2[C@@H]3CCC4=CC(=O)C=C[C@]4(C)[C@H]3[C@@H](O)C[C@@]21C,-21.8% (inactive),–
O=C(O)C[C@H](O)C[C@H](O)C=Cc1c(C2CC2)nc2ccccc2c1-c1ccc(F)cc1,-5.06% (inactive),–
Cc1cc(OI)c(C(C)C)cc1-c1cc(C(C)C)c(OI)cc1C,17.5% (inactive),–
CC(C)CN(C[C@@H](O)[C@H](Cc1ccccc1)NC(=O)O[C@H]1CO[C@H]2OCC[C@H]21)S(=O)(=O)c1ccc(N)cc1,22.9% (inactive),–
CCOC(=O)C(=O)CCc1ccccc1,10% (inactive),–
CC(=O)N[C@H]1[C@H]([C@H](O)[C@H](O)CO)OC(C(=O)O)=C[C@@H]1N=C(N)N,5.02% (inactive),–
COc1ccc2cc1Oc1cc3c(cc1OC)CC[N+](C)(C)[C@H]3Cc1ccc(cc1)Oc1c(OC)c(OC)cc3c1[C@@H](C2)[N+](C)(C)CC3,13% (inactive),–
CCOc1ccc(NC(C)=O)cc1,7.53% (inactive),–
N#C/C(=C1/SC[C@@H](c2ccc(Cl)cc2Cl)S1)n1ccnc1,-25.9% (inactive),–
CN(C)CC/C=C1\c2ccccc2Sc2ccc(Cl)cc21,0% (inactive),–
C[N+]1(C)[C@@H]2CC(OC(=O)[C@H](CO)c3ccccc3)C[C@H]1[C@H]1O[C@@H]12 (stereo not given in full),14% (inactive),–
CCN(CC)c1ccc(C(=C2C=CC(=[N+](CC)CC)C=C2)c2cc(S(=O)(=O)O)ccc2S(=O)(=O)[O-])cc1,-8.47% (inactive),–
Cc1[nH]cnc1CN1CCc2c(c3ccccc3n2C)C1=O,-13.4% (inactive),–
C[C@H](CCC(=O)O)[C@H]1CC[C@H]2[C@H]3[C@@H](CC[C@]12C)[C@@]1(C)CC[C@@H](O)C[C@H]1C[C@@H]3O,-8.06% (inactive),–

SMILES,activation,Potency
Cc1ccc2ccc(Cl)cc2n1,-5.08% (inactive),–
O=C(OOC(=O)c1ccccc1)c1ccccc1,-15.1% (inactive),–
O=C(O)C(Cc1cc(I)c(O)c(I)c1)c1ccccc1 (stereo not given),-19.8% (inactive),–
OC[C@@H](O)[C@@H](O)[C@H](O)[C@H](O)CO,-9.21% (inactive),–
Nc1nc(Cl)nc2c1ncn2[C@@H]1O[C@H](CO)[C@@H](O)[C@H]1F,-22.8% (inactive),–
C[n+]1ccccc1/C=N/O,15.3% (inactive),–
COc1ccc2c(c1)c(CC(=O)OC/C=C(\C)CC/C=C(\C)CCC=C(C)C)c(C)n2C(=O)c1ccc(Cl)cc1,-1.69% (inactive),–
CC(C)(O)[C@H]1CC[C@@](C)([C@H]2[C@@H](O)C[C@@]3(C)[C@@H]4C[C@H](O[C@@H]5O[C@H](CO)[C@@H](O)[C@H](O)[C@@H]5O)[C@H]5C(C)(C)[C@@H](O[C@@H]6OC[C@@H](O)[C@H](O)[C@@H]6O)CC[C@@]56C[C@@]46CC[C@]23C)O1,10.3% (inactive),–
C[C@@H]1CCN(C(=O)[C@H](CCCN=C(N)N)NS(=O)(=O)c2cccc3c2NC[C@H](C)C3)[C@@H](C(=O)O)C1,2.82% (inactive),–
Nc1ccc([N+](=O)[O-])cc1O,-7.53% (inactive),–
O=C(O)c1[nH]n(-c2ccc(S(=O)(=O)O)cc2)c(=O)c1N=Nc1ccc(S(=O)(=O)O)cc1,3.95% (inactive),–
FC(F)(F)C(F)(F)C(F)(F)C(F)(F)C(F)(F)C(F)(F)C(F)(F)C(F)(F)Br,-14.1% (inactive),–
CC(Cc1cccc(C(F)(F)F)c1)NCCOC(=O)c1ccccc1 (stereo not given),17.6% (inactive),–
O=C(Nc1ccc(C(=O)O)c(O)c1)c1ccccc1,-30.1% (inactive),–
CCc1cccc(CC)c1NC(=O)CN(CC(=O)O)CC(=O)O,26.6% (inactive),–
CCOc1ccc(NC(=O)CC(C)O)cc1 (stereo not given),-0.837% (inactive),–
Cc1ccc(C(=O)c2ccc(CC(=O)O)n2C)cc1,14.1% (inactive),–
OCc1ccccc1O[C@@H]1O[C@H](CO)[C@H](O)[C@H](O)[C@H]1O,15.8% (inactive),–
Cc1ccc(C(=O)NCCCCCC(=O)Nc2ccccc2N)cc1,11.2% (inactive),–
O=C(O)P(=O)(O)O,-13% (inactive),–
